Among all 69,000 compounds or so, about 8,600 (12%) showed an effect of 50% or more. The sample holds strong results, similar compounds and a random draw of the others, so the mix is not that of the screen.
system: Plasmodium berghei; assay: Screen against P. berghei liver stage (PbLuc), transformed with Luciferase, at 10uM; assay type: functional, HepG2; conditions: tested at 10 uM

First: CSCC[C@H](NC(=O)Cn1ccc2ccc(Cl)cc21)C(=O)O
Second: Cn1cc(S(=O)(=O)NC(=O)C2(c3cccc(Cl)c3)CC2)cn1
The INHIBITION of the first is lower: -30.8% for the first, -6.94% for the second.

First: Cc1cc(CN2CCCC2Cn2cccn2)no1 (stereo not given)
Second: Cc1cnn(CC2CCCN2Cc2cc(C)no2)c1 (stereo not given)
The INHIBITION of the first is lower: 9.2% for the first, 22.265% for the second.

Going from `CSCc1cccc(S(=O)(=O)N2CCCCCC2)c1` to `CS(=O)(=O)NCC1CCCN(C(=O)Nc2ccccc2N2CCCC2)C1` (stereo not given), the INHIBITION falls from 2.69% to -75.9%.

Going from `Cc1cc(NC2CCc3nc(C(C)C)nn3C2)n2ncnc2n1` (stereo not given) to `Cc1cc(N[C@H]2CCCN(Cc3ccccc3)C2)n2nc(C)cc2n1`, the INHIBITION rises from 49.1% to 63.7%.

Compared with `Cn1nnc2c1C(COCc1ccccn1)CN(C(=O)c1cccs1)C2` (stereo not given), `CC1c2ncc(Cn3cncn3)n2CCN1C(=O)c1ccccn1` (stereo not given) is higher in INHIBITION: 31.8% for the first, 60.9% for the second.

Going from `CS(=O)(=O)N1CC[C@]2(C[C@@H](Oc3ccccn3)CO2)C1` to `CN(Cc1ccccn1)C(=O)[C@H]1CO[C@H]2CCN(CC3CC3)C[C@H]2C1`, the INHIBITION falls from 29% to 11.3%.

First: COc1cccc(C(=O)N2C[C@@H](c3ccccc3)[C@@H]3NCCCC[C@@H]32)c1
Second: COc1cccc([C@H]2CN(C(=O)c3ccccc3)[C@@H]3CCCN[C@H]23)c1
The INHIBITION of the first is lower: 5.11% for the first, 55.6% for the second.

Compared with `COc1ccc(C(=O)N2C[C@@H](c3ccccc3)[C@@H]3NCCCC[C@@H]32)cc1`, `COc1ccc(C2CNCCN2C(=O)c2nccc3ccccc23)cc1` (stereo not given) is higher in INHIBITION: 15.9% for the first, 32.3% for the second.

Compared with `CCn1cc(CN2CCCN(C(=O)c3ccoc3)CC2)cn1`, `CC1CCN(C(=O)c2cccc(CN3CCOCC3)c2)CC1` is lower in INHIBITION: 41.2% for the first, 8.41% for the second.

Going from `CCCNC(=O)C[S+]([O-])Cc1csc(C2CCCCC2)n1` (stereo not given) to `CCC(C)(C)NC(=O)C[S+]([O-])Cc1csc(C2CCCC2)n1` (stereo not given), the INHIBITION rises from 23% to 63.8%.

Going from `O=C(C[S+]([O-])Cc1csc(C2CCCC2)n1)NC1CCCC1` (stereo not given) to `NCC1CCC(C(NC(=O)CC2CCCCC2)c2ccccn2)CC1` (stereo not given), the INHIBITION rises from 36.9% to 38.2%.

Going from `CCc1cnc(N2CCc3ncnc(N4CCN(C)CC4)c3CC2)nc1` to `Cc1nc(N2CCCC2)nc2c1CCN(Cc1ccsc1)CC2`, the INHIBITION falls from 36.2% to 4.1%.

Going from `O=S(=O)(NCc1ccnc(-n2ccnc2)c1)c1cncc(Cl)c1` to `Cc1cc(C)n(-c2ccc(CNCc3ccc(F)c(F)c3)cn2)n1`, the INHIBITION falls from 15.2% to 13.05%.

Going from `Cn1cc(S(=O)(=O)NC(=O)C2(c3ccccc3)CCC2)cn1` to `Cc1cccc(C2(C(=O)NS(=O)(=O)c3cnn(C)c3)CCCC2)c1`, the INHIBITION rises from 2.97% to 53.5%.

First: O=C(CCNC(=O)N1CCC(c2ccccc2)C1)N1CCCCC1 (stereo not given)
Second: COC(=O)c1cc(C(=O)N2CCCC(C)C2)n(-c2ccccc2)n1 (stereo not given)
The INHIBITION of the first is lower: -24.5% for the first, 8.5% for the second.

Compared with `CN(C(=O)C1CCOCC1)[C@@H]1CCC[C@@H](N2CCOCC2)[C@@H]1O`, `O=C(CC1CC1)N1CCc2ncc(CN3CCOCC3)n2CC1` is higher in INHIBITION: 38.2% for the first, 42.7% for the second.

First: Oc1nc(N2CCCC2)nc2c1CCN(Cc1cccnc1)CC2
Second: Oc1nc(N2CCCC2)nc2c1CCN(Cc1ccsc1)CC2
The INHIBITION of the first is lower: 24.8% for the first, 61.7% for the second.

First: CN(Cc1ccsc1)C(=O)c1nc(N2CCCCC2)ncc1Cl
Second: CN(Cc1ccsc1)C(=O)c1nc(N2CCCC2)ncc1Cl
The INHIBITION of the first is higher: 26.7% for the first, -0.232% for the second.

First: O=C(c1nc(N2CCCC2)ncc1Cl)N1CCN(Cc2ccsc2)CC1
Second: O=C(c1cnccn1)N1CCC2(CCN(Cc3ccsc3)CC2)CC1
The INHIBITION of the first is higher: 72.1% for the first, 16.4% for the second.

Compared with `Cc1nc(C)c2c(n1)CCN(Cc1ccsc1)CC2`, `Cc1nc(N2CCOCC2)nc2c1CCN(Cc1ccsc1)CC2` is higher in INHIBITION: -5.08% for the first, 60.5% for the second.

Going from `c1cncc(-c2ncnc3c2CCN(Cc2ccsc2)CC3)c1` to `CC1c2ncc(Cn3cncn3)n2CCN1C(=O)c1ccsc1` (stereo not given), the INHIBITION rises from 3.58% to 52%.

Going from `O=C(c1ccc(N2CCCC2)nc1)N1CCCC(c2nccs2)C1` (stereo not given) to `Cc1cnn(C2CCCN(C(=O)c3ccc4c(c3)CCC4)C2)c1` (stereo not given), the INHIBITION rises from 17.2% to 40.2%.

First: CC(C)Cc1nc(CNCc2cccc(N3CCCC3=O)c2)no1
Second: Cc1cc(C)n(-c2ccc(CNCc3ccc(C)o3)cn2)n1
The INHIBITION of the first is lower: -20.5% for the first, 34.75% for the second.

Going from `CCc1ccc(NC(=O)N2C[C@@H]3C[C@H](C(=O)NC(C)C)[C@H](C2)O3)cc1` to `O=C(c1cc(F)ccc1F)C1CCN(C(=O)c2ccco2)CC1`, the INHIBITION falls from -31.1% to -98.8%.

Compared with `CN1CC2(CCN(C(=O)c3cc(-n4cccn4)ccc3Cl)CC2)OC1=O`, `CN1C(=O)C2(CCN(C(=O)c3ccccc3)CC2)c2cccc(F)c21` is higher in INHIBITION: 14.5% for the first, 43.8% for the second.

Compared with `Cc1ccc(C(C)N(C)Cc2nc3c(cnn3C)c(=O)[nH]2)s1` (stereo not given), `Cc1c(C2c3nc[nH]c3CCN2CCOCc2ccccc2)cnn1C` (stereo not given) is higher in INHIBITION: -30.38% for the first, 27.5% for the second.

Compared with `N#CCSCC(=O)NCC1CCCCC1`, `NC(=O)CSCC(=O)NCC1CCCC1` is higher in INHIBITION: 18.6% for the first, 50.4% for the second.

First: NC(=O)CSCCC(=O)NCC1CC1
Second: O=C([C@H]1CCCO1)N1CC[C@H](O)[C@@H]1Cc1ccncc1
The INHIBITION of the first is lower: -0.71% for the first, 33.2% for the second.

Going from `CN(C(=O)c1ccnn1C)[C@@H]1CCC[C@@H](Oc2ccccc2)[C@@H]1O` to `Cc1ccc(NC2CCCN(CCc3ccccc3)C2)nn1` (stereo not given), the INHIBITION falls from 34% to -28%.

First: CCC(=O)N1CCC(Cc2cnc(Nc3cnccn3)cn2)CC1
Second: O=C(CC1CC1)N1CCc2ncc(Cn3cncn3)n2CC1
The INHIBITION of the first is lower: 16.5% for the first, 57.9% for the second.

Compared with `Cc1n[nH]c(C)c1-c1nccnc1CC1CCN(S(C)(=O)=O)C1` (stereo not given), `Cc1cc(NC2CCCN(Cc3ccc(F)cc3)C2)n2nc(C)cc2n1` (stereo not given) is higher in INHIBITION: -3.31% for the first, 67.3% for the second.

First: Cc1cc(C)nc(NC2CCCN(CCCc3ccccc3)C2)n1 (stereo not given)
Second: Cc1ccc(NC2CCCN(Cc3ccc(Cl)cc3)C2)nn1 (stereo not given)
The INHIBITION of the first is higher: 31.1% for the first, -20% for the second.

First: Cc1cc(NC2CCN(c3ccc(F)cc3)CC2)n2nc(C)cc2n1
Second: Cc1cc(C)n(-c2ccc(CNCc3ccc(F)cc3F)cn2)n1
The INHIBITION of the first is lower: 8.07% for the first, 37.55% for the second.

Compared with `O=C(N1CCCO1)[C@]12COC[C@H]1CN(Cc1nccs1)C2`, `Cc1ccc(CN2CC[C@H]3OCC[C@@]3(C(=O)N3CCCO3)C2)s1` is higher in INHIBITION: 7.24% for the first, 23.3% for the second.

First: CC[C@H]1NCCC[C@]12CCC(=O)N2Cc1ccncc1
Second: Cc1ccc(CN2CCC3(CCC(=O)N3CC(=O)N(C)C)CC2)s1
The INHIBITION of the first is higher: 17.4% for the first, -29.5% for the second.

First: CCN1CCN(c2ccccc2NC(=O)N(C)C2CCSC2)CC1 (stereo not given)
Second: CCN1CCc2c(cccc2NC(=O)N(C)C2CCSC2)C1 (stereo not given)
The INHIBITION of the first is higher: 74.9% for the first, 50.8% for the second.

Compared with `CCN1CCc2c(cccc2NC(=O)CN(C)C2CCSC2)C1` (stereo not given), `CCOCCN(C)C(=O)Nc1cccc2c1CCN(CC)C2` is lower in INHIBITION: 34.1% for the first, 3.48% for the second.

First: CCN1CCC(NC(=O)N(C)Cc2csc3ccccc23)CC1
Second: CCc1nc2ccccc2c(=O)n1CC1(O)CCN(C(=O)C2CC2)CC1
The INHIBITION of the first is higher: 27.6% for the first, 18.3% for the second.

Going from `CC(C)n1cnnc1CN(C)C(=O)c1cccnc1O` to `Cc1nccc(CNC(=O)CCc2c(C)nc3cc(O)nn3c2C)n1`, the INHIBITION falls from 18.6% to -9.19%.

First: CCOc1ccc(S(=O)(=O)C(C)C(=O)Nc2cc(C)no2)cc1 (stereo not given)
Second: Cc1cc(C)n(-c2ccc(CNCc3ccc(OC(C)C)cc3)cn2)n1
The INHIBITION of the first is lower: -11.9% for the first, 53.5% for the second.

Compared with `O=C1CC(C(=O)NCCN2CCOC2=O)c2cc(F)ccc2N1` (stereo not given), `CCC1c2ccsc2CCN1C(=O)NCc1ccnc(N(C)C)c1` (stereo not given) is lower in INHIBITION: 36.4% for the first, -0.44% for the second.

Going from `C=C(C)COc1ccccc1C(=O)NCCCc1nnn[nH]1` to `COc1cccc(CNC(=O)c2ccccc2-n2cc(CN)cn2)c1`, the INHIBITION falls from 31.2% to 5.11%.

First: c1ccc(COCCN2CCc3[nH]cnc3C2c2ccco2)cc1 (stereo not given)
Second: c1ccc(COCCN2CCc3[nH]cnc3C2c2ccoc2)cc1 (stereo not given)
The INHIBITION of the first is higher: 63.3% for the first, 9.63% for the second.

First: Cc1ccc(CNCc2ccc(-n3nc(C)cc3C)nc2)cc1
Second: COc1cc(CNCc2ccc(-n3nc(C)cc3C)nc2)cc(OC)c1
The INHIBITION of the first is higher: 72.2% for the first, -10.193% for the second.

First: CCOc1ccc(C(=O)CC(SC2CCCCC2)C(=O)O)cc1 (stereo not given)
Second: Cc1ccc(CN2CC[C@H]3OCC[C@@]3(COCC(=O)N(C)C)C2)s1
The INHIBITION of the first is lower: 16.1% for the first, 54.8% for the second.

First: COC[C@@]12CCO[C@@H]1CCN(Cc1ccccc1F)C2
Second: COC[C@@]12CCO[C@@H]1CCN(Cc1ccccc1OC)C2
The INHIBITION of the first is lower: 23.5% for the first, 51.2% for the second.

First: COC[C@@H]1CCC[C@@]12CN(Cc1ccc(C)s1)CCO2
Second: COC[C@@]12CCO[C@@H]1CCN(Cc1ccc(C)s1)C2
The INHIBITION of the first is lower: 14.1% for the first, 55.7% for the second.

Going from `COC[C@@]12CCO[C@@H]1CCN(C(=O)COc1ccccc1OC)C2` to `COC[C@@]12CCO[C@@H]1CCN(Cc1sccc1C)C2`, the INHIBITION rises from -19.9% to 34%.

First: CCCOc1ccc(CN)c(OC(F)F)c1
Second: COc1ccc(CN)c(OC(F)F)c1
The INHIBITION of the first is lower: 45.2% for the first, 48.9% for the second.

Compared with `NCc1ccc(OC(F)F)cc1OC(F)F`, `O=C(Cc1ccc(F)cc1)N1CCn2cc(Cn3cncn3)nc2C1` is lower in INHIBITION: 74% for the first, -13.2% for the second.

Going from `C[C@H]1C[C@H]2CN(C(=O)c3ccncn3)CC[C@@H]2O1` to `COCC(=O)N1CCc2ncc(Cn3cncn3)n2CC1`, the INHIBITION falls from 35.8% to 15.9%.

Going from `COc1ccc(CN2CCC3(CC2)NC(=O)CC3c2cnn(C)c2)cc1` (stereo not given) to `O=C(Cc1ccc(F)cc1)N1CCn2c(Cn3cncn3)cnc2C1`, the INHIBITION rises from 12.6% to 57.9%.

First: CN1CCC2(CC1)CN(CC1CC1)CC21CCNC1=O (stereo not given)
Second: CC1c2ncc(Cn3cncn3)n2CCN1C(=O)N(C)C (stereo not given)
The INHIBITION of the first is lower: 22.3% for the first, 49% for the second.

Compared with `COCC(=O)N1CCn2c(Cn3cncn3)cnc2C1C` (stereo not given), `Cc1occc1C(=O)N1CCn2c(Cn3cncn3)cnc2C1C` (stereo not given) is lower in INHIBITION: 36.2% for the first, 6.55% for the second.

Compared with `N#Cc1cccc(C(=O)N2CCn3c(Cn4cncn4)cnc3C2)c1`, `CC1c2ncc(Cn3cncn3)n2CCN1C(=O)c1cscn1` (stereo not given) is higher in INHIBITION: -17.2% for the first, -6.3% for the second.
